The record followed here is PubChem BioAssay (NCATS).

Assay [1] can be described thus: qHTS for Inhibitors of the Functional Ribonucleoprotein Complex (vRNP) of Lassa (LASV) Arenavirus: LASV Primary Screen - GLuc reporter signal (AID 1347082; calls by dose curve; tested in HEK293 reporter line; also: nearly all actives have a fitted effect of over 60% in size; also: potency is read from the fitted curve at half-maximal effect; as to activity change, negative = inhibition: % is scaled to controls: 0 for no effect and ±100 for the full control effect).
A short description of assay [2]: qHTS for Inhibitors of the Functional Ribonucleoprotein Complex (vRNP) of Lassa (LASV) Arenavirus: Viability assay - alamar blue signal for LASV Primary Screen (AID 1347083; calls by dose curve; tested in HEK293 reporter line; also: nearly all actives have a fitted effect of over 80% in size; also: potency is read from the fitted curve at half-maximal effect).
Assay [3] in a line: qHTS for Inhibitors of the Functional Ribonucleoprotein Complex (vRNP) of Lymphocytic Choriomeningitis Arenaviruses (LCMV): Viability assay - alamar blue signal for LCMV Primary Screen (AID 1347085; calls by dose curve; tested in HEK293 reporter line; also: nearly all actives have a fitted effect of over 80% in size; also: potency is read from the fitted curve at half-maximal effect).
Assay [4] deals with Nucleoprotein (Lymphocytic choriomeningitis virus (strain Armstrong)) (UniProt P09992). The experiment in a line: qHTS for Inhibitors of the Functional Ribonucleoprotein Complex (vRNP) of Lymphocytic Choriomeningitis Arenaviruses (LCMV): LCMV Primary Screen - GLuc reporter signal (AID 1347086). Also: nearly all actives have a fitted effect of over 70% in size. Also: potency is read from the fitted curve at half-maximal effect. As to activity change, negative = inhibition: % is scaled to controls: 0 for no effect and ±100 for the full control effect. In general terms: Quantitative high-throughput screening tests each substance at several concentrations.
Sequence of Nucleoprotein (Lymphocytic choriomeningitis virus (strain Armstrong)) (P09992 whole entry, looked up): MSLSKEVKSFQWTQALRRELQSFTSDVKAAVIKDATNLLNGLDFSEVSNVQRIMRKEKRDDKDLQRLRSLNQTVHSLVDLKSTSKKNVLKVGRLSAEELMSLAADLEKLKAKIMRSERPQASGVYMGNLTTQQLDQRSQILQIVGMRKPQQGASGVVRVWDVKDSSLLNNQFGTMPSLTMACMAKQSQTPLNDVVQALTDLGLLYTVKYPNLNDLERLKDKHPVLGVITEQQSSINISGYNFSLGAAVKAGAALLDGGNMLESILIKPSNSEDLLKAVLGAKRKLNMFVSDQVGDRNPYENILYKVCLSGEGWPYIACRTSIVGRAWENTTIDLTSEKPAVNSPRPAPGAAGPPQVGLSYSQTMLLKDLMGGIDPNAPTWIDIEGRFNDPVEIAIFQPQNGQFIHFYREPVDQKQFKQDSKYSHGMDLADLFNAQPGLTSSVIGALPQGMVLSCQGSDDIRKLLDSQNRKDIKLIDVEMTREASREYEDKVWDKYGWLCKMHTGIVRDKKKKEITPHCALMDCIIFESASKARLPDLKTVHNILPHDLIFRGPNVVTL

A short description of assay [5]: Cytotoxicity counterscreen for inhibitors of SARS-CoV-2 cell entry (AID 1645845). Also: nearly all actives have a fitted effect of over 50% in size. An outline of the steps:
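ATP-content luminescence (ATPLite 1step, 15 min RT) read after 48 h compound exposure of Expi293F cells stably expressing human ACE2; normalized to cells-only wells and media-only wells.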

Assay [6] is described as follows: qHTS profiling of the MIPE4 collection as inhibitors of Plasmodium falciparum (3D7) proliferation (AID 743344; call rule not given here;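 also: scaled between DMSO vehicle wells and 0.29 µM artemisinin as full inhibition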). Conditions: P. falciparum 3D7 in erythrocytes, SYBR Green DNA fluorescence, 72 h; at 28.5 µM (top of the series) unless noted. The method, boiled down: (§1)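 Parasite DNA was quantified by SYBR Green I fluorescence (ex 485, em 535 nm) after overnight lysis in saponin/Triton buffer at room temperature. Cultures at 0.3% parasitemia and 2.5% hematocrit were first exposed to compound for 72 h at 37 C; signals were normalised to artemisinin (0.29 uM) and vehicle wells.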

Assay [7] can be described thus: qHTS profiling of the MIPE4 collection as inhibitors of Plasmodium falciparum (HB3) proliferation (AID 743347; call rule not given here;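 also: plate controls were DMSO vehicle wells for no effect and artemisinin wells for full effect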). Conditions: P. falciparum HB3 in erythrocytes, SYBR Green DNA, 72 h; at 28.5 µM (top of the series) unless noted. An outline of the steps:
as §1

Assay [8] can be described thus: Confirmatory qHTS to identify inhibitors of SARS-CoV-2 cell entry (AID 1645844). Also: nearly all actives have a fitted effect of over 45% in size. Also: potency is read from the fitted curve at half-maximal effect. An outline of the steps:
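Luminescence entry read-out after 48 h: spike-pseudotyped MLV particles (Wuhan-Hu-1, 19-aa C-terminal truncation) added to compound-pretreated (1 h) HEK293-ACE2 cells; Data were normalised to bald PP and spike PP wells.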

Assay [9] is described as follows: Primary qHTS to identify inhibitors of SARS-CoV-2 cell entry (AID 1645846). Also: nearly all actives have a fitted effect of over 45% in size. To be noted: activity change, negative = inhibition: at 57.1 µM (top of the series) unless noted. The method, boiled down:
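Entry measured by luciferase signal 48 h after adding SARS-CoV-2-S pseudotyped MLV particles to HEK293-ACE2 cells preincubated 1 h with compounds. Normalisation: bald particles and spike particles.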

Assay [10] can be described thus: VSVG counterscreen qHTS to identify inhibitors of SARS-CoV-2 cell entry (AID 1645847). Also: nearly all actives have a fitted effect of over 65% in size. Also: potency is read from the fitted curve at half-maximal effect. As to activity change, negative = inhibition: % is scaled to controls: 0 for no effect and ±100 for the full control effect. An outline of the steps:
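Luminescence read after 48 h infection at 37 C with VSV-G-pseudotyped MLV particles, following 1 h compound exposure of Expi293F cells stably expressing human ACE2; scaled between bald particle and VSV-G particle wells.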

Assay [11] deals with Cytochrome P450 3A4 (Homo sapiens) (UniProt P08684). The experiment in a line: qHTS Assay for Activators of Cytochrome P450 3A4 (AID 885; active = well fitted curve in the direction sought with a large enough effect; an effect the other way counts as inactive or inconclusive; also: nearly all actives have a fitted effect of over 65% in size). An outline of the steps:
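CYP3A4 activity: Luciferin-PPXE O-dealkylation, 25uM substrate, 200mM KPO4, RT throughout. Read-out is luciferase luminescence; higher values reflect activation.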

The nature of assay [12]: Confirmation and Secondary Assay for Modulators of Hemoglobin Beta Chain Splicing at IVS2 705 locus (AID 930; active = well fitted curve in the direction sought with a large enough effect; an effect the other way counts as inactive or inconclusive;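 also: HeLa cells stably expressing the EGFP-705 splicing reporter; GFP fluorescence per well restored by corrected splicing of the IVS2-705 intron in EGFP; % of control where 0% means no effect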). The method, boiled down: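 Secondary splice-site specificity test uses HeLa expressing CMV-driven EGFP interrupted by IVS2-705; cells were treated 2 days at 37C with 500 nM antisense PNA as positive control.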
The nature of assay [13]: qHTS Assay for Lipid Storage Modulators (AID 1519). As to activity change, negative = inhibition: % is scaled to controls: 0 for no effect and ±100 for the full control effect. To be noted: Drosophila S3 cells, BODIPY lipid droplet/cell ratio, laser cytometry, cells loaded with oleic acid. The method, boiled down: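 Cells seeded at 5,000 per well were treated with compounds over a concentration series and loaded with oleic acid (400 uM, as added). Lipid droplet fluorescence (488 nm excitation, 500-530 nm channel) was read by laser-scanning cytometry and normalized to 20 uM Triacsin C.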

Assay [14] addresses Ubiquitin carboxyl-terminal hydrolase 1 (Homo sapiens) (UniProt O94782). The experiment in a line: Inhibitors of USP1/UAF1: Pilot qHTS (AID 504865; active = well fitted curve in the direction sought with a large enough effect; an effect the other way counts as inactive or inconclusive;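 also: rhodamine fluorescence freed from ubiquitin-rhodamine substrate followed over time; top concentration of the series differs between compounds; % is scaled to controls: 0 for no effect and ±100 for the full control effect; nearly all actives have a fitted effect of over 35% in size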). The method, boiled down:
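Deubiquitinase activity followed as kinetic rhodamine fluorescence release from 150 nM Ub-Rho. 1 nM USP1/UAF1 with compound, after 15 min room-temperature preincubation, in HEPES pH 7.8 buffer containing TCEP, EDTA, BSA and Tween-20.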

SMILES strings stand for the structures. Inconclusive results are not listed. The source made the active and inactive calls. Unless noted, calls follow the shape of the full dose curve.

Sequence of Cytochrome P450 3A4 (Homo sapiens) (P08684 whole entry, looked up): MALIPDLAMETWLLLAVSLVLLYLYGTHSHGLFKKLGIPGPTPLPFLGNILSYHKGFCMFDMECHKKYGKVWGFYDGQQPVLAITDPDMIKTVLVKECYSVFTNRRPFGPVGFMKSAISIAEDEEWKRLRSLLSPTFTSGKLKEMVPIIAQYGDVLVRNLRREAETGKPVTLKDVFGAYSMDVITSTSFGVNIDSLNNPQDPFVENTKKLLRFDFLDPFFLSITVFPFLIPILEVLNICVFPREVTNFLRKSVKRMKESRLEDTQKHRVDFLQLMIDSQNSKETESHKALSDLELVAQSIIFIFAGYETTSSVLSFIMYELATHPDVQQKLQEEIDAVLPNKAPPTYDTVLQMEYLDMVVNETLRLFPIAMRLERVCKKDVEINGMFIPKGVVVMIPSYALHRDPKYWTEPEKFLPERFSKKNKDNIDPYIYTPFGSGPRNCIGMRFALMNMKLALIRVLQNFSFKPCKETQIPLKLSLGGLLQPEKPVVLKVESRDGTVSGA
Sequence of Ubiquitin carboxyl-terminal hydrolase 1 (Homo sapiens) (O94782 whole entry, looked up): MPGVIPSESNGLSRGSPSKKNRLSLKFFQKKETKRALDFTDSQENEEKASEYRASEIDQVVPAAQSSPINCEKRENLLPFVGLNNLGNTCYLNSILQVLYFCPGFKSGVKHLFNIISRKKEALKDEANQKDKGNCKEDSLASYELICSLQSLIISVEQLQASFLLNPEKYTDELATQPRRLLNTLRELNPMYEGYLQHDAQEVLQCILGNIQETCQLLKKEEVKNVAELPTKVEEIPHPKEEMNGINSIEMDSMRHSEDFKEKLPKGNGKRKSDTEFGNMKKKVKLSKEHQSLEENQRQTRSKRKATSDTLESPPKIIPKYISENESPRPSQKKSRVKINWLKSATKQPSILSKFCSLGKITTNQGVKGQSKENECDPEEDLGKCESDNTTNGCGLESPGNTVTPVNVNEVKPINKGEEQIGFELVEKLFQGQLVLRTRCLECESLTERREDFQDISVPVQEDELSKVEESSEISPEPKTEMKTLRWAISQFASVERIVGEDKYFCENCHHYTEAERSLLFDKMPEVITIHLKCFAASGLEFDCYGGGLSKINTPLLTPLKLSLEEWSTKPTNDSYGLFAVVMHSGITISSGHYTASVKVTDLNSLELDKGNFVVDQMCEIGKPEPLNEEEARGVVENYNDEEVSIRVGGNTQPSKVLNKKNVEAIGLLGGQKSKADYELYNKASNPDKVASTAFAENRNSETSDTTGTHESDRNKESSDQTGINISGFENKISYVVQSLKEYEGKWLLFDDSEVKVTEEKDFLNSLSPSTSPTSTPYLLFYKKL

For the compound `CC(C)(C)OC(=O)N[C@H]1CCCCCC=C[C@@H]2C[C@@]2(C(=O)NS(=O)(=O)C2CC2)NC(=O)[C@@H]2C[C@@H](OC(=O)N3Cc4cccc(F)c4C3)CN2C1=O`, the Potency entry in assay [1], in [2], in assay [3], in assay [4] and in assay [5] was “inactive” each time.
Turning to `COc1ccc(S(=O)(=O)Nc2cc(-c3c(O)ccc4ccccc34)c(O)c3ccccc23)cc1`, the Potency entry in assay [1], in assay [2], in assay [3], in [4] and in assay [5] was “inactive” throughout.
In the case of `O=C(O)c1cc(O)c2c(c1)C(=O)c1cccc(O)c1C2=O`, the Potency result in assay [1], in [2], in assay [3], in assay [4] and in assay [5] was “inactive” each time.
Compound `C[N+](C)([O-])CCNc1ccc(NCC[N+](C)(C)[O-])c2c1C(=O)c1c(O)ccc(O)c1C2=O` returned a parasite growth, % of DMSO control in [6] of 49%. The same compound gave a growth, % of control in [7] of 60.6%. For the same compound, the Potency result in assay [1], in assay [2], in assay [3], in assay [4] and in assay [5] was “inactive” in each case. The Potency in assay [8] was 19.2 µM (active). In assay [9], the activity change, negative = inhibition is -13.5%.
Consider `Cc1ccc(C(C)(O)c2nc3ccccc3s2)c(C)c1` (stereo unspecified), for which the Potency result in [1], in assay [2], in [3], in assay [4] and in [5] was “inactive” each time.
For `CCCC1OC2C[C@@H]3[C@H]4CCC5=CC(=O)C=C[C@]5(C)[C@H]4C(O)C[C@]3(C)[C@]2(C(=O)CO)O1` (stereo partly specified), the Potency entry in assay [1], in [2], in assay [3], in assay [4] and in [5] was “inactive” in each case.
Consider `CC(=O)SCC(Cc1ccccc1)C(=O)NCC(=O)OCc1ccccc1` (stereo unspecified), for which the Potency was 1.09 µM (active) in [1], 0.432 µM (active) in assay [2], 0.172 µM (active) in assay [3] and 0.273 µM (active) in [4]. Further, in assay [5], the Potency entry is “inactive”.
Regarding `CN1C(=O)C[C@H](C(=O)N[C@@H](Cc2cnc[nH]2)C(=O)N2CCC[C@@H]2C(N)=O)NC1=O`, in assay [6], the parasite growth, % of DMSO control was found to be 86%. The growth, % of control in [7] came to 48.7%. In addition, the Potency result in assay [1], in [2], in assay [3], in assay [4], in assay [5] and in assay [9] was “inactive” in each case. Moreover, the Potency was 19.2 µM (active) in assay [8] and 0.961 µM (active) in [10].
With `CS(=O)(=O)N(Cc1ccco1)CC(O)Cn1c2ccccc2c2ccccc21` (stereo unspecified), the Potency result in assay [1], in [2], in assay [3], in assay [4] and in [5] was “inactive” each time. Besides, the Potency in assay [8] is 6.81 µM (active); in [10], 0.429 µM (active). Also, the activity change, negative = inhibition in assay [9] was -37.4%.
As to `C=CCSSCC=C`, the Potency result in assay [11], in assay [14], in assay [1], in assay [2], in [3] and in assay [4] was “inactive” in each case. The compound was called inactive in assay [12]. Moreover, the activity change, negative = inhibition in assay [13] (at 57.5 µM (top of the series)) is 11.8% (inactive). The max response worked out at 5.28% in [13] (measured here: cell count channel max response) and 18.2% in [13] (measured here: lipid channel max response).
Turning to `C[C@H](NC(=O)[C@@H](O)c1cc(F)cc(F)c1)C(=O)N[C@@H]1C(=O)N(C)c2ccccc2-c2ccccc21`, the Potency result in assay [1], in [2], in [3], in assay [4] and in assay [5] was “inactive” throughout.
As to `O=C(NCCCCN1CCOCC1)c1cc2ccccc2o1`, the Potency result in assay [1], in [2], in assay [3], in [4], in [8] and in assay [5] was “inactive” in each case. Besides, the Potency result in [9] and in assay [10] was “inactive” throughout.
`CNC(=O)c1nn(C)c2c1C(C)(C)Cc1cnc(Nc3ccc(N4CCN(C)CC4)cc3)nc1-2`: the Potency is 3.43 µM (active) in assay [1]; 1.09 µM (active) in assay [2]; 3.85 µM (active) in assay [3]; 3.06 µM (active) in assay [4]; 3.04 µM (active) in assay [8]; 4.82 µM (active) in assay [10].
